# NPSR antag = neuropeptide S receptor (human) antagonism, cAMP; Q6W5P4; CHO-NPSR cells, cAMP TR-FRET, antagonist mode; Potency, µM (series often up to 38.3 µM), most hits filed as inhibitors; actives 1% (n = 220,000); AID 1461; further: nearly all actives have a fitted effect of over 50% in size
# Target sequence (Q6W5P4 whole entry, looked up): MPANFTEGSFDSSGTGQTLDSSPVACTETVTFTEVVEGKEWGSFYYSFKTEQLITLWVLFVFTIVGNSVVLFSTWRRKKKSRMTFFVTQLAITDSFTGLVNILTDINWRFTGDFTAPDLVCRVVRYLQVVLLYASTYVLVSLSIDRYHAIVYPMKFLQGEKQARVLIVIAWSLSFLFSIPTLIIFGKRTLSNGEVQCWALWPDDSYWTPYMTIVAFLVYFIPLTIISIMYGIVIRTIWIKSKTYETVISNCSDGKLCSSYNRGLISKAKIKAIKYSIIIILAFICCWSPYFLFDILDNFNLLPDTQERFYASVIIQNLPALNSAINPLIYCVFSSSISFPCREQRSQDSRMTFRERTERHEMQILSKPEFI
# ERK EGF block = blocks ERK signaling stimulated by EGF; HEK293-V1b, EGF-stimulated phospho-ERK AlphaScreen; Potency, µM (series often up to 11.5 µM), most hits filed as inhibitors; actives 0.41% (n = 130,000); further: nearly all actives have a fitted effect of over 55% in size
#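 EGF-stimulated (25 nM, 5 min) phospho-ERK in HEK293 cells stably expressing V1b, cells pretreated 30 min with compound at 37C. Homogeneous AlphaScreen read on lysates.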
# Hits are given with their value; – = inactive; ? = inconclusive; · = no result given; [ ] = remark or other dose. This is one part of a sample in which hits are shown more often than they occur. The call rests on the fitted dose curve; in most records, active means well fitted curve in the direction sought with a large enough effect; inconclusive means small, poorly fitted or top-dose-only effect, or another doubt; inactive means no such curve, though single readings can be large; an effect the other way counts as inactive or inconclusive.
SMILES,NPSR antag,ERK EGF block
Cc1nc2cc(C)c(C)cc2s1,–,–
Cc1ccc(C(=O)Nc2c(-c3cccs3)c(=O)c3ccccc3n2C)cc1,–,·
COc1ccccc1CNN,–,–
O=C(COC(=O)c1ccccc1C(=O)c1ccc(Cl)c([N+](=O)[O-])c1)NC1CCCCCC1,10µM,·
CC1=NN(c2ccccc2)C(=O)/C1=C/c1cccs1,–,–
COc1cccc(NC2=C(Cl)C(=O)OC2OC(=O)c2ccco2)c1 (stereo not drawn),–,–
c1cc2c(cc1C1CCCCC1)c1c3n2CCCNC3CCC1 (stereo not drawn),?,28µM
Cc1cccnc1CN1CCN(Cc2nc(C(c3ccccc3)c3ccccc3)no2)CC1,–,–
COc1ccc(CN2C(=O)/C(=C/c3ccc(-c4ccc(Cl)c(C(=O)O)c4)o3)SC2=S)cc1,6.3µM,–
CCC(C(=O)NCc1ccccc1OC)c1ccccc1 (stereo not drawn),–,–
NNC(=O)CCN(Cc1ccco1)S(=O)(=O)c1ccc(Cl)cc1,–[7.67 µM],–
Nc1[nH]n(-c2ccccc2)c(=O)c1N=Nc1ccc2c(c1)OCO2,–,22µM
O=C(O)C1CC=CCC1C(=O)N1CCN(c2nc(-c3ccccc3Cl)c3cc(Br)ccc3n2)CC1 (stereo not drawn),13µM,·
Cc1nn(-c2ccccc2)c(Cl)c1/C=C1\SC(=S)N(CCCCCC(=O)O)C1=O,–,–
O=C(Nc1cccnc1)c1ccc(Cl)c(S(=O)(=O)N2CCc3ccccc32)c1,–,25µM
O=C(N/N=C1\CC2CC=CC12)c1ccccc1Cl (stereo not drawn),–,–
OC(c1cc(C(F)(F)F)nc2c(Cl)cc(Cl)cc12)C1CCCCN1 (stereo not drawn),?,–
CC1=NN(c2ccccc2)C(=O)/C1=C\c1cc(C)n(-c2ccccc2)c1C,–,–
CC1CCN(c2nc(-c3ccccc3)c(C#N)c(=O)[nH]2)CC1,13µM,·
COc1ccc(CN2CCCC(C(=O)c3cccc(OC(C)C)c3)C2)cc1Cn1cccn1 (stereo not drawn),–,–
O=S(=O)(c1cccc(NC(=S)N2CCN(c3ccc(F)cc3)CC2)c1)C(F)F,–,?
COc1ccc(NS(=O)(=O)c2ccc3nc(COc4ccc(Cl)c(C)c4)[nH]c3c2)cc1,–,·
C/C(Sc1nnc(Cc2ccccc2)o1)=C(/O)c1ccccc1,–,·
CC1C/C(=N/Nc2ccc([N+](=O)[O-])cc2[N+](=O)[O-])CC(C)(C)C1 (stereo not drawn),–,13µM
CC(C)[C@H](NC(=O)c1ccco1)C(=O)OCC(=O)c1ccc2c(c1)NC(=O)CO2,–,–
SMILES,NPSR antag,ERK EGF block
CCN1/C(=C2\C(=O)N(C)C(=S)N2C)C=Cc2ccccc21,–,?
CC(C)c1ccc(-c2nc(N3CCCCC3)[nH]c(=O)c2C#N)cc1,–,–
O=C(NCc1cccnc1)/C(=C\c1ccc(-c2ccc(Br)cc2)o1)S(=O)(=O)c1ccccc1,–,–
Cc1ccc2nc3cc([N+](=O)[O-])cc([N+](=O)[O-])c3cc2c1,7.9µM,–
CCN(Cc1ccccc1)c1ccc(N=Nc2nn(C)c(C)c2[N+](=O)[O-])cc1,–,20µM
COCC(C)NC(=O)CSc1nnc(-c2cccc(S(=O)(=O)N3CCCCC3)c2)o1 (stereo not drawn),–,–
CN1CC(c2ccccc2)C2(SC(=S)N(Cc3ccco3)C2=O)C12C(=O)Nc1ccccc12 (stereo not drawn),10µM,·
COc1ccc2c(c1OC)C(=O)NC(C)=C(C(=O)OC(C)(C)C)C2O (stereo not drawn),–,–
Nc1c(C(=O)NCc2ccc3c(c2)OCO3)nnn1-c1ccc(OC(F)(F)F)cc1,–,·
COc1ccc(N2CCN(C(=O)c3ccncc3)CC2)cc1,–,·
c1ccc(C(c2ccccc2)N2CC3(CCNCC3)C2)cc1,·,–
Cn1c2ccccc2c2nnc(SCC(=O)NCc3ccoc3)nc21,–,–
CC1CCN(S(=O)(=O)c2ccc(C(=O)Nc3sccc3C(N)=O)cc2)CC1,6.3µM,·
Cc1cnc(CNc2ncnc3ccc(-c4cccc(C#N)c4)cc23)cn1,·,–
CCCCOC(=O)c1ccc(NC(=O)COC(=O)CSc2nc(C)cc(C)n2)cc1,–,–
O=c1[nH]c(=O)n(C2CC(O)C(CO)O2)cc1F (stereo not drawn),·,–
N#Cc1ccccc1S(=O)(=O)c1ccccc1C(=O)Nc1ccccc1,–,–
OC(c1cc(-c2ccc(Cl)cc2)nc2ccccc12)C1CCCCN1 (stereo not drawn),?,32µM
O=C(Nc1cccc(NC(=O)c2ncn[nH]2)c1)c1cccc(Cl)c1,–,–
COc1ccc(Br)cc1/C=N/NC(=O)CN1CCN(Cc2ccccc2)CC1,–,–
COc1ccccc1C1OC(=O)CC1C(=O)OC[C@@H]1CCCN2CCCCC12 (stereo partly drawn),·,–
O=C(N1CCCC1)N1CCN(c2ncnc3c(-c4ccc(Cl)cc4)nsc23)CC1,–,·
Cc1[nH]nc2oc(=O)c(CCO)c(C)c12,–,·
CC(=O)N1CCC2(CCCN(C(=O)Nc3cccc(F)c3)C2)CC1,·,–
Cc1ccccc1Nc1nnc(SCC(=O)NC2CCCc3ccccc32)s1 (stereo not drawn),–,–
SMILES,NPSR antag,ERK EGF block
Cc1ccc(C(C)C)c(OCc2ccc(C(=O)N/N=C/c3cccc(O)c3O)cc2)c1,10µM,–
COc1cc(C=O)c([N+](=O)[O-])cc1OC,·,–
CN(C)c1ccc(-c2nc3ccccn3c2/N=C/c2ccc(Br)cc2)cc1,10µM,?
CC[n+]1c(/C=C/Nc2ccccc2)sc2ccccc21,–,·
COc1ccccc1NS(=O)(=O)c1cc(N2Cc3ccccc3C2=N)ccc1N1CCOCC1,2.5µM,–
O=C(Oc1c(CN2CCOCC2)cc(Cl)c2cccnc12)c1ccccc1Cl,7.9µM,–
CN(C)NC(=O)c1ccsc1NC(=O)c1ccc(S(=O)(=O)N2CCCC2)cc1,–,–
Cc1nn2c(N)c(C#N)cnc2c1-c1ccc(Cl)cc1,7.9µM,·
CCc1cc2c(=O)c(-c3nc(C)cs3)coc2cc1OC(C)C(=O)NCCO (stereo not drawn),–,–
CCCn1nc([N+](=O)[O-])c(C(C#N)c2nc3ccccc3s2)c(Cl)c1=O (stereo not drawn),10µM,·
CC(CC(C)C(=O)Nc1ccccc1C(C)(C)C)C(=O)O (stereo not drawn),–,–
CCN1/C(=C/C=C/C=C/c2sc3ccccc3[n+]2CC)Sc2ccccc21,7.9µM,·
CCn1cc(C(=O)NCc2cccnc2)c(=O)c2cc(F)c(N3CCN(C(=O)c4ccco4)CC3)cc21,–,·
CC(C)(C)c1ccc(-c2cn(-c3ccc(Br)cc3)c3[n+]2CCCS3)cc1,10µM,–
c1cc2c(cc1C1CCCCC1)c1c3n2CCN[C@H]3CCC1,·,–
Cc1ccc(/C=C2\SC(=S)N(Cc3ccccc3)C2=O)o1,–,·
Cc1cc(C)c2c(-n3cccc3)c(C(=O)NNS(=O)(=O)c3ccc(Cl)cc3)sc2n1,–,·
COC(=O)c1ccc(C(NC(=O)OCc2ccccc2)/C(=C/[C@@H](C)C(=O)NCc2nc3ccccc3n2C)c2cccnc2)cc1 (stereo partly drawn),·,–
Cc1nn2c(N)c(C#N)cnc2c1-c1ccccc1,–,–
O=[N+]([O-])c1ccccc1N/N=C1\CC2CC=CC12 (stereo not drawn),–,13µM
Cc1sc2cc3c(c(C(=O)c4ccccc4)[n+]2c1C)-c1cccc2cccc-3c12,?,–
CC(C)CN=Cc1c(O)c([N+](=O)[O-])cc2oc3c(c12)CCCC3,?,–
O=C(NCc1cccnc1)/C(=C/c1ccc(-c2ccc(Cl)cc2)o1)S(=O)(=O)c1ccccc1,10µM,·

# Source: PubChem BioAssay (National Center for Advancing Translational Sciences (NCATS))
